# Measurements from PubChem BioAssay (Tox21).
# Several values for one entry are separate records, joined by “and”; a condition that tells them apart may be missing. Equal values may be shown once. Records with an inconclusive call do not appear. Entries that show only a call come without a potency. More than one record can exist for a structure, and the calls need not agree. Activity calls are given as the source filed them. Unless noted, the call rests on the fitted dose curve.
# Assays:
# [1] = Nuclear factor erythroid 2-related factor 2/antioxidant responsive element (Nrf2/ARE) small molecule agonists: qHTS cell viability counter screen in human keratinocytes (AID 1919968; active means well fitted curve in the direction sought with a large enough effect in the repeat runs; an effect the other way counts as inactive or inconclusive; further: nearly all actives have a fitted effect of over 55% in size; further: potency means the concentration at half of the fitted maximal effect)
# How it was run: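 After a 5 h attachment period, ARE-reporter keratinocytes were dosed with compounds in DMSO and then cultured 23 h at 37 C. Cell viability came from CellTiter-Fluor signal read after a further 1 h.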
# [2] = Nuclear factor erythroid 2-related factor 2/antioxidant responsive element (Nrf2/ARE) small molecule agonists: luciferase reporter gene qHTS assay in human keratinocytes (AID 1919969); further: nearly all actives have a fitted effect of over 35% in size; further: potency means the concentration at half of the fitted maximal effect
# [3] = molecular target: KiSS-1 receptor (Homo sapiens) (UniProt Q969F8); assay: Human kisspeptin (KISS1R) small molecule agonists, calcium flux assay in KISS1R-HEK293 cells (AID 1920064; active means well fitted curve in the direction sought with a large enough effect in the repeat runs; an effect the other way counts as inactive or inconclusive)
# How it was run: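 Kinetic calcium assay, 1 s sampling over 3 min at Ex/Em 480/540, in HEK293 cells engineered with human KISS1R; compounds delivered in DMSO after 1 h dye loading.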
# [4] = G protein-coupled receptor (GPCR) small molecule agonists, calcium flux assay: HEK293 wild type cell line counter screen (AID 1920065)
# How it was run: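 Calcium-sensitive dye, loaded 1 h at 37 C into cells cultured 18 h, reports compound-evoked calcium release as fluorescence (Ex/Em 480/540), measured over 3 min. Agonist mode; 15-point titrations, triplicate.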
# [5] = p53 small molecule agonists, cell-based qHTS assay with human liver microsomes (AID 1963577)
# How it was run: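 Compounds act here after metabolic activation: human liver microsomes and NADPH, both at 0.5 mg/mL final, were co-added to p53RE-bla cells. Incubation ran 16 h at 37 C, followed by LiveBLAzer detection.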
# [6] = p53 small molecule agonists, cell-based qHTS assay with rat liver microsomes (AID 1963578); further: potency means the concentration at half of the fitted maximal effect
# How it was run: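 Read-out is beta-lactamase reporter fluorescence (LiveBLAzer, 2 h, room temperature, dark) in p53RE-bla cells treated 16 h at 37 C with compound, rat liver microsomes and NADPH, both 0.5 mg/mL final.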
# [7] = p53 small molecule agonists, cell-based qHTS assay with human liver microsomes: qHTS cell viability counter screen (AID 1963579); further: nearly all actives have a fitted effect of over 45% in size; further: potency means the concentration at half of the fitted maximal effect
# How it was run: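 Cells carrying the p53 response-element beta-lactamase reporter are treated for 16 h at 37 C with test compounds in the presence of human liver microsomes and NADPH (both 0.5 mg/mL final); ATP-based CellTiter-Glo luminescence then reports viability.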
# [8] = p53 small molecule agonists, cell-based qHTS assay with rat liver microsomes: qHTS cell viability counter screen (AID 1963580); further: nearly all actives have a fitted effect of over 45% in size; further: potency means the concentration at half of the fitted maximal effect
# How it was run: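 p53RE-bla HCT-116 cells were exposed 16 h at 37 C to compounds with rat liver microsomes (0.5 mg/mL) and NADPH (0.5 mg/mL). Viability was measured in the same wells as ATP content by CellTiter-Glo luminescence.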
# [9] = p53 small molecule agonists, cell-based qHTS assay: qHTS cell viability counter screen (AID 1963581); further: nearly all actives have a fitted effect of over 45% in size
# How it was run: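 Following 5 h attachment, HCT-116 p53RE-bla cells took up compound for 16 h at 37 C; the reporter was read with B/G FRET substrate (2 h RT), and viability then via CellTiter-Glo ATP luminescence.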
# [10] = molecular target: 5-hydroxytryptamine receptor 2A (Homo sapiens) (UniProt P28223); assay: 5-hydroxytryptamine receptor 2A (HTR2A) small molecule antagonists, cell-based qHTS assay (AID 1963586); further: nearly all actives have a fitted effect of over 45% in size; further: potency means the concentration at half of the fitted maximal effect
# How it was run: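 Antagonist-mode intracellular calcium assay: DOI (4 nM) added after 5 min compound pre-incubation at room temperature to dye-loaded HTR2A-CHO cells. Fluorescence followed for 3 min, sampled every second.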
# [11] = molecular target: Muscarinic acetylcholine receptor M1 (Homo sapiens) (UniProt P11229); assay: Cholinergic receptor muscarinic 1 (CHRM1) small molecule antagonists, cell-based qHTS assay (AID 1963588); further: nearly all actives have a fitted effect of over 40% in size; further: potency means the concentration at half of the fitted maximal effect
# How it was run: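 CHRM1-CHO calcium-flux assay, antagonist mode. Cells were seeded 18 h, dye-loaded 1 h at 37 C and given compound for 5 min at RT, then acetylcholine was added at 50nM. FDSS fluorescence was read 3 min; 15 concentrations, three runs.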
# [12] = molecular target: Muscarinic acetylcholine receptor M1 (Homo sapiens) (UniProt P11229); assay: Cholinergic receptor muscarinic 1 (CHRM1) small molecule agonists, cell-based qHTS assay (AID 1963589); further: nearly all actives have a fitted effect of over 35% in size; further: potency means the concentration at half of the fitted maximal effect
# How it was run: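 Measures agonist-induced intracellular calcium rise. Stable human CHRM1 CHO line, 1 h dye load at 37 C, compounds from DMSO, kinetic fluorescence read.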
# [13] = cAMP Responsive Elements (CRE) small molecule agonists, cell-based qHTS assay (AID 1963590)
# How it was run: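 A CRE-responsive beta-lactamase reporter in HEK 293T cells was used. Treatment ran 3 h at 37 C; detection used LiveBLAzer B/G FRET substrate for 2 h at room temperature.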
# [14] = cAMP Responsive Elements (CRE) small molecule antagonists, cell-based qHTS assay (AID 1963591; active means well fitted inhibition curve with a large enough effect in the signal ratio in the repeat runs, not every such curve was filed as active; the % refers to the signal ratio)
# How it was run: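 HEK293T cells carrying a CRE-driven beta-lactamase reporter receive compound and NKH477 (0.25 uM final) for 3 h. Fluorescence from LiveBLAzer B/G FRET substrate is read after 2 h at room temperature.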
# [15] = molecular target: Beta-2 adrenergic receptor (Homo sapiens) (UniProt P07550); assay: Adrenergic beta2 receptor (ADRB2) small molecule antagonists, cell-based qHTS assay (AID 1963592); further: series mostly up to about 92 µM; nearly all actives have a fitted effect of over 50% in size
# How it was run: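 Cells (CHO, stable ADRB2 overexpression) incubated 18-20hr at 37C; compounds added from DMSO; agonist mix (1nM isoproterenol, 100uM IBMX, 25uM Ro-20-1724) added; 0.5hr RT; d2-cAMP and anti-cAMP-cryptate added; 1hr RT; 665/615 nm read.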
# [16] = molecular target: D(2) dopamine receptor (Homo sapiens) (UniProt P14416); assay: Dopamine D2 receptor (DRD2) small molecule agonists, cell-based qHTS assay (AID 1963594); further: nearly all actives have a fitted effect of over 35% in size
# How it was run: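 HEK293 cells stably expressing human DRD2, pre-treated with PDE inhibitor Ro20-1724 (0.1 mM final) and compound 10 min at room temperature, then stimulated with NKH477 (200nM […]) for 30 min. cAMP read by HTRF (665/620 nm).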
# [17] = molecular target: D(2) dopamine receptor (Homo sapiens) (UniProt P14416); assay: Dopamine D2 receptor (DRD2) small molecule antagonists, cell-based qHTS assay (AID 1963595; active means well fitted inhibition curve with a large enough effect in the signal ratio in the repeat runs, with a control signal flat; the % refers to the signal ratio; further: potency means the concentration at half of the fitted maximal effect)
# How it was run: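 HEK293 cells stably expressing DRD2 were preincubated with 0.1 mM Ro20-1724, then with compound for 10 min at room temperature. Cells were stimulated with 200 nM NKH477 plus 12 nM quinpirole for 30 min, and cAMP was read by HTRF.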
# [18] = molecular target: 5-hydroxytryptamine receptor 2A (Homo sapiens) (UniProt P28223); assay: 5-hydroxytryptamine receptor 2A (HTR2A) small molecule agonists, cell-based qHTS assay (AID 1963587); further: nearly all actives have a fitted effect of over 30% in size; further: potency means the concentration at half of the fitted maximal effect
# How it was run: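 CHO cells stably expressing human HTR2A, plated 18 h, loaded with calcium dye 1 h at 37 C. Agonist mode: compounds added and intracellular calcium fluorescence recorded kinetically for 2 min at 1 sec intervals.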
# [19] = molecular target: Beta-2 adrenergic receptor (Homo sapiens) (UniProt P07550); assay: Adrenergic beta2 receptor (ADRB2) small molecule agonists, cell-based qHTS assay (AID 1963593);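 further: CHO cells stably overexpressing human ADRB2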
# How it was run: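 CHO cells stably over-expressing ADRB2 were plated overnight at 37C, then dosed with compounds plus a stimulation mix containing 100uM IBMX and 25uM Ro-20-1724 for 0.5hr at room temperature. cAMP was measured by HTRF competition, 1hr.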
# [20] = molecular target: Gonadotropin-releasing hormone receptor (Homo sapiens) (UniProt P30968); assay: Human gonadotropin-releasing hormone receptor (GnRHR) small molecule agonists, calcium flux assay in GnRHR-HEK293 cells (AID 1920063); further: nearly all actives have a fitted effect of over 35% in size
# How it was run: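 We seeded human GnRHR-expressing HEK293 cells for 18 hours, loaded them with calcium dye for an hour at 37 C, added test compounds, and recorded fluorescence intensity kinetically for three minutes.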
# Sequence of Beta-2 adrenergic receptor (Homo sapiens) (P07550 whole entry, looked up): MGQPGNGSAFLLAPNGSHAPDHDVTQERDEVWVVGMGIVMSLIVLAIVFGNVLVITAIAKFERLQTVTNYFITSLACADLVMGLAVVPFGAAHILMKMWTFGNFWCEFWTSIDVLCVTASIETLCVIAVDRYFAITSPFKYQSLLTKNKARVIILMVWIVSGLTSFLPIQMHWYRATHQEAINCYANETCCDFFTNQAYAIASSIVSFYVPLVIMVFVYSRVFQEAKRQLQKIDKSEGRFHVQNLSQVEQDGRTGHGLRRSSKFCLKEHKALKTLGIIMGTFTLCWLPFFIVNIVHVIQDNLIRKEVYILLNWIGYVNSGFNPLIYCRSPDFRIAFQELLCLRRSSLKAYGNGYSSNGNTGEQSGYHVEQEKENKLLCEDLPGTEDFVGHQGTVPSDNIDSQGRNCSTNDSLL
# Sequence of Muscarinic acetylcholine receptor M1 (Homo sapiens) (P11229 whole entry, looked up): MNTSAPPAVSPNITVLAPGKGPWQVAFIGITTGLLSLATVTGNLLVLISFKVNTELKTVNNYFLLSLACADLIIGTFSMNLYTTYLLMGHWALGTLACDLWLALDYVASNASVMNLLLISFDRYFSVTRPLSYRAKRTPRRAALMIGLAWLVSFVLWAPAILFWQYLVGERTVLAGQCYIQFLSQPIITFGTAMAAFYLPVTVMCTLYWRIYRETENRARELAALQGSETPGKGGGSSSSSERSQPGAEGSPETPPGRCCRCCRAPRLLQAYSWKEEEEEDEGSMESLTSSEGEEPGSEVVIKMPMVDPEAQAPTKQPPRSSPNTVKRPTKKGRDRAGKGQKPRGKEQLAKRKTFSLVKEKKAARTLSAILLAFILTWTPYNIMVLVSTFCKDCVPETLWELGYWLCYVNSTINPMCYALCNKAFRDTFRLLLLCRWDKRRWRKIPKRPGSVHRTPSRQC
# Sequence of KiSS-1 receptor (Homo sapiens) (Q969F8 whole entry, looked up): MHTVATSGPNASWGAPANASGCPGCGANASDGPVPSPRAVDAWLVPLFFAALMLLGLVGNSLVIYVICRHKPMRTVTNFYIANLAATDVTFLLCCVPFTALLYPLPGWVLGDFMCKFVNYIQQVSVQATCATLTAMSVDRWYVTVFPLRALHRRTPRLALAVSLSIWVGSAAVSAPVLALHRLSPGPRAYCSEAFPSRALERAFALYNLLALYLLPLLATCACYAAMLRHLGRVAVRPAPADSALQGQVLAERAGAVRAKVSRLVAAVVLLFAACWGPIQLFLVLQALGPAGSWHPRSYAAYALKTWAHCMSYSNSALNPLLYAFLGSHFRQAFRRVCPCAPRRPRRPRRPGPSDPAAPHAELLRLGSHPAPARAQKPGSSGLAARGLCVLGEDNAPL
# Sequence of Gonadotropin-releasing hormone receptor (Homo sapiens) (P30968 whole entry, looked up): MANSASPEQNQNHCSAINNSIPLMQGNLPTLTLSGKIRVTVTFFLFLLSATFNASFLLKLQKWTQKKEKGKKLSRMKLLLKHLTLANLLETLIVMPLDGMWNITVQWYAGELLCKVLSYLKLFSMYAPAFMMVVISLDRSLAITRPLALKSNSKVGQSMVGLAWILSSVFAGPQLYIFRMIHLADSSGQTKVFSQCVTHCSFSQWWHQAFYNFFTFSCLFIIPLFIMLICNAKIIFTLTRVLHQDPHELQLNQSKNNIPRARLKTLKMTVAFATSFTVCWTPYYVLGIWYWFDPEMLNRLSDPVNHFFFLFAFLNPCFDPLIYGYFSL
# Sequence of 5-hydroxytryptamine receptor 2A (Homo sapiens) (P28223 whole entry, looked up): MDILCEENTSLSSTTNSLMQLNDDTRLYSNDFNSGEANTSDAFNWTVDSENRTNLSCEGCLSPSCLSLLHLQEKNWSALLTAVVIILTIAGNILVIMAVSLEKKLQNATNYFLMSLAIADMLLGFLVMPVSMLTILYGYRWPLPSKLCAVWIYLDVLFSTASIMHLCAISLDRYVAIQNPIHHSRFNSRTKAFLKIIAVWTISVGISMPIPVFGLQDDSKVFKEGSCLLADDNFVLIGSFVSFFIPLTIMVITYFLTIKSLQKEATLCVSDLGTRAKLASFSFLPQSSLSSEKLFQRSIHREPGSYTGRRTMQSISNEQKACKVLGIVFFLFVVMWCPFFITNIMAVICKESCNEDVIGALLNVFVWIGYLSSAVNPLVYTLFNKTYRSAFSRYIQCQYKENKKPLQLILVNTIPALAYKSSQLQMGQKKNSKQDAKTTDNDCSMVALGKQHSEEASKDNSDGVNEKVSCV
# Sequence of D(2) dopamine receptor (Homo sapiens) (P14416 whole entry, looked up): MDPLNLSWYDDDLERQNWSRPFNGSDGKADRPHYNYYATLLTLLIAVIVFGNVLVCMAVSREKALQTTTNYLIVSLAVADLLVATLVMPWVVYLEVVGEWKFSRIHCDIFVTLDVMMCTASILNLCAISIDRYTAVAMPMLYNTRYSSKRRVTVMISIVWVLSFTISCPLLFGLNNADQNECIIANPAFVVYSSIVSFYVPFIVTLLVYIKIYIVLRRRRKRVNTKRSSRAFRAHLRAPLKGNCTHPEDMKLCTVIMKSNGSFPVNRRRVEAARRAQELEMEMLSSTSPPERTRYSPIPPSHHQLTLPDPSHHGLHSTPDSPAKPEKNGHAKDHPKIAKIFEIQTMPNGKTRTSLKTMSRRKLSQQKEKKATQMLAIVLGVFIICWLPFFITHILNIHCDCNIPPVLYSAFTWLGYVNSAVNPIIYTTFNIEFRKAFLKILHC
SMILES,Potency [1],Potency [2],Potency [3],Potency [4],Potency [5],Potency [6],Potency [7],Potency [8],Potency [9],Potency [10],Potency [11],Potency [12],Potency [13],Potency [14],Potency [15],Potency [16],Potency [17],Potency [18],Potency [19],Potency [20]
C=CCNC(N)=S,inactive,inactive,inactive,inactive,inactive,inactive,inactive,inactive,inactive,inactive,inactive,inactive,inactive,inactive,inactive,inactive,inactive,,,
CCCCCCCC=O,inactive,inactive,inactive,inactive,inactive,inactive,inactive,inactive,inactive,inactive,inactive,inactive,inactive,inactive,inactive,inactive,inactive,inactive,inactive,
Cc1ccc(S(=O)(=O)NCl)cc1,inactive,inactive,inactive,inactive,inactive,inactive,inactive,inactive,inactive,inactive,inactive,inactive,inactive,inactive,inactive,inactive,inactive,inactive,inactive,
O=c1[nH]cnc2c1ncn2[C@H]1CC[C@@H](CO)O1,inactive,inactive,,inactive,,,inactive,inactive,inactive,,,,,inactive,inactive,inactive,inactive,,inactive,inactive
CCO[Si](CCCNC(N)=O)(OCC)OCC,inactive,inactive,inactive,inactive,inactive,inactive,inactive,inactive,inactive,,inactive,inactive,inactive,inactive,inactive,inactive,inactive,inactive,inactive,
CCCCOCCO,inactive,inactive,,inactive,,inactive,inactive,inactive,,,inactive,inactive,inactive,inactive,inactive,inactive,inactive,inactive,,inactive
c1ccc2c(c1)c1cccc3ccc4cccc2c4c31,inactive,inactive,,inactive,inactive,32.2 µM (active),inactive,,,,,,inactive,inactive,,inactive,inactive,,,inactive
CN(C)CCC(c1ccccc1)c1ccccn1 (centres undefined),inactive,inactive,inactive,inactive,inactive,inactive,inactive,inactive,inactive,inactive,inactive and 3.26 µM (active),inactive,,inactive,,,inactive,inactive,inactive,
CCCCCCCCCCCCN,inactive and 30.6 µM (active),inactive,inactive,inactive,inactive,inactive,inactive and 40.8 µM (active),inactive,inactive,5.94 µM (active) and inactive,inactive,inactive and 24.5 µM (active),inactive,,inactive,inactive,inactive and 43.3 µM (active),24.5 µM (active) and inactive,inactive,
Cc1cc(C(C)(C)C)c(O)c(C(C)(C)C)c1,inactive,24.4 µM (active) and 48.6 µM (active),,inactive,inactive,inactive,inactive,inactive,inactive,inactive,inactive,inactive,inactive,inactive,inactive,inactive,,inactive,,inactive
O=C(O)CS,inactive,inactive and 61.6 µM (active),,inactive,,,inactive,inactive,,inactive,inactive,inactive,inactive,inactive,inactive,inactive,inactive,inactive,inactive,inactive
CC(C)Cc1ccc(C(C)C(=O)O)cc1 (centres undefined),inactive,inactive,,inactive,inactive,inactive,inactive,inactive,inactive,,,,,inactive,inactive,inactive,inactive,,inactive,inactive
Cc1ccc([N+](=O)[O-])c(C)c1,2.43 µM (active) and inactive,1.93 µM (active) and inactive,,,inactive,inactive,inactive,18.2 µM (active) and inactive,inactive,inactive,inactive,,inactive,inactive,inactive,inactive,inactive,inactive,inactive,inactive
